# CYP2C9 act – activators of human CYP2C9; P11712; recombinant CYP2C9, luciferin-H conversion, luminescence; hits give high values; factor 1 = untreated enzyme, 0 = blocked; activation factor at 5 µM; 96,000 tested, 1.4% active; AID 1024;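 active = activation factor of 2 or more for CYP2C9 at a 5 µM dose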;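 note: 0 = sulfaphenazole-blocked wells and 1 = vehicle-only wells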
# Target sequence (P11712 whole entry, looked up): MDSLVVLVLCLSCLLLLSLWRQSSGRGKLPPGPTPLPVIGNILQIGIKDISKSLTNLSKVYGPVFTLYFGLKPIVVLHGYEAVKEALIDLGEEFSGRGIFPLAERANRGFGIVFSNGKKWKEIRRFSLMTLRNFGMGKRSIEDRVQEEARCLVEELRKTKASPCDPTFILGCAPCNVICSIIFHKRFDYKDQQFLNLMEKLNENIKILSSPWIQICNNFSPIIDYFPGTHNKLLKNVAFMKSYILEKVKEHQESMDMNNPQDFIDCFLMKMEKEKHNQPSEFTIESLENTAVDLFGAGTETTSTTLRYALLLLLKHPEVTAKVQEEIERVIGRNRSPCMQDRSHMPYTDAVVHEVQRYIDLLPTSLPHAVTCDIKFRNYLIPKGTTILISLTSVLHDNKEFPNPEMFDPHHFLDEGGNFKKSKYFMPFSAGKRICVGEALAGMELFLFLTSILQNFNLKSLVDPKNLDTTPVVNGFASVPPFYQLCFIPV
# CYP2C19 act – increases human CYP2C19 enzyme activity. recombinant CYP2C19, luciferin-H EGE luminescence; hits give high values; 0 = fully inhibited enzyme, 1 = untreated enzyme. activation factor at 5 µM. 96,000 tested, under 10 active. AID 1025;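 active = activation factor of at least 2 at 5 µM in the primary screen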;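 note: 0 = wells with 2.5 mM tranylcypromine and 1 = vehicle-only wells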
# Measles CPE – protection of cells from measles virus. 140,000 tested, 1.5% active. protection (pct of control), % at 4 µM. Measles virus-infected cells, CPE protection, absorbance; in the data active = protection mostly above about 24%, no sharp cut-off; inactive = mostly below about 26%
# CYP2C9 inhib – blocks human cytochrome P450 2C9. P11712. CYP2C9 Supersomes, luciferin-H conversion, luminescence. inhibition, % at 5 µM. 96,000 tested, 20% active. AID 777;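 active = blocking of liver enzyme CYP2C9 beyond about 50% at 5 µM, limit read from the data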
# CYP2C19 inhib – inhibitors of human CYP2C19; P33261; CYP2C19 Supersomes, luciferin-H EGE luminescence, 30 min; inhibition, % at 5 µM; 96,000 tested, 21% active;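 active = CYP2C19 inhibition above a set limit at 5 µM in the primary screen, cut at about 50% in these data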;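 note: plate controls were negative control wells for no effect and 2.5 mM tranylcypromine positive control for full effect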
# An asterisk follows results filed as active; . = not tested or not shown. This is a sample that favours compounds with a hit; in the whole collection about 22% have one here.
SMILES,CYP2C9 act,CYP2C19 act,Measles CPE,CYP2C9 inhib,CYP2C19 inhib
CCSc1nnc(NC(=O)C2Cc3ccccc3CN2C(=O)c2ccco2)s1 (stereo not drawn),0.5,0.8,13,53*,23
CC1=CC(=O)OC1Cc1ccncc1 (stereo not drawn),0.6,0.8,5,42,24
CCOC(=O)c1[nH]c(CSc2nnc(-c3ccncc3)n2CCOC)c(C(=O)OCC)c1C,0.1,0.3,13,94*,65*
Cc1ccnc(SCc2nc3ccccc3s2)n1,0.7,0.1,3,26,92*
CCOC(=O)c1sc(=S)n(-c2ccccc2)c1N,.,.,13,.,.
Cc1cc(C(F)F)n2ncc(C(=O)N3CCCCC3)c2n1,.,.,7,.,.
O=C(c1ccc2c(c1)OCO2)N1CCCN(C(=O)c2ccc3c(c2)OCO3)CC1,0.3,0.8,18,74*,23
CCCNC(=O)NC(=O)CN1C(=O)NC(C)(c2ccc(C)cc2)C1=O (stereo not drawn),0.9,0.9,4,10,12
COc1cc(/C=N/NC(=O)CNC(=O)c2cccs2)ccc1O,.,.,6,.,.
CC(C)NC(=S)N(C)C1(c2ccccc2Cl)CCCCC1=O (stereo not drawn),.,.,21,.,.
CCOC(=O)N1CCN(Cc2nc3c(c(=O)n(C)c(=O)n3C)n2CCCc2ccccc2)CC1,0.3,0.7,18,70*,35
COc1ccccc1C(=O)NCC1CCN(c2ccc(S(=O)(=O)N3CCOCC3)cc2)CC1,0.6,0.4,15,36,58*
COc1cc(OC)c(C2CC(=O)N3CN(C)CSC3=C2C#N)cc1OC (stereo not drawn),0.6,1,3,38,-2
Cc1cc(Cl)ccc1NC(=S)Nc1cccnc1,0.8,0.5,1,16,54*
CCCn1c(SCC(=O)N2c3ccccc3Sc3ccccc32)nc2c1c(=O)n(C)c(=O)n2C,0.5,0.9,4,49,8
O=C(NCCN1CCOCC1)c1cc(-c2cccs2)on1,.,.,6,.,.
Cc1ccc(NC(=O)Cn2cccc2)cc1Cl,1,0.5,2,4,52*
O=Cc1c(Sc2ccccc2)nc2ccccn2c1=O,0.7,0.3,7,29,72*
CCOc1ccccc1C(=O)Nc1ccsc1C(=O)OC,.,.,3,.,.
O=C(NC12CC3CC(CC(C3)C1)C2)c1ccccc1O,0.7,0.7,16,28,29
O=C(COc1ccccc1)Nc1nnc(C23CC4CC(CC(C4)C2)C3)s1,.,.,5,.,.
O=C(CSc1nnc(Cn2c(=O)sc3ccccc32)n1-c1ccccc1)Nc1nccs1,0.3,0.9,13,68*,11
COc1cc(C=O)ccc1OCCCOc1ccccc1C(=O)O,0.9,0.7,14,9,26
O=C1CC(Sc2nnc(-c3ccccc3)o2)C(=O)N1c1ccccc1 (stereo not drawn),0.9,0.9,23,12,13
CC(=O)C1=C(C)N(CC2CC2)C(=O)N[C@H]1c1ccccc1,.,.,14,.,.
SMILES,CYP2C9 act,CYP2C19 act,Measles CPE,CYP2C9 inhib,CYP2C19 inhib
O=S(=O)(Nc1ccc(Cc2ccncc2)cc1)c1ccc(Br)s1,0,0.3,1,100*,72*
CC(C)CN(C#N)c1nc(N2CCOCC2)nc(N2CCOCC2)n1,0.5,0.8,5,51*,20
COC(=O)c1sccc1NC(=O)c1ccc(Br)s1,1,1,9,-4,1
O=C(CSc1ccccc1)N1CCc2ccccc21,0.8,0.1,13,20,94*
COc1ccc(NC(=O)CSC2CCCCC2)cc1,0.5,0,12,51*,98*
Cc1ccc2[nH]cc(C(=O)CN3CCC4(CC3)OCCO4)c2c1,.,.,11,.,.
Cc1ccc(C)n1NC(=O)c1ccco1,0.9,1,2,11,-2
N#Cc1cn(CC(=O)NCCc2c[nH]c3ccccc23)c2ccccc12,0.3,0.5,5,66*,50*
CCCCc1ccc(NS(=O)(=O)c2cccs2)cc1,0.4,0.5,34,59*,49
Cc1cc(=O)n2nc(-c3ccccc3)sc2n1,1.1,1.1,.,-13,-11
Cc1ccc(NC(=O)CSc2nnc(-c3ccccn3)n2C)cc1,1,0.8,15,-1,17
Cc1cccc(C(=O)NC(=S)Nc2ccc(Cc3ccncc3)cc2)c1,0.1,0.1,5,92*,89*
Cc1cc(C(F)F)n2nc(C(=O)O)nc2n1,1.3,1.1,2,-26,-13
C=CCn1c(SCC(=O)NCc2ccc3c(c2)OCO3)nc2scc(-c3ccccc3)c2c1=O,0.5,0.6,9,54*,37
Cc1ccc(Cn2cc(C(=O)c3ccc(F)cc3)c(=O)c3cc4c(cc32)OCCO4)cc1,.,.,6,.,.
Cn1c(SCC(=O)N2CCc3ccccc32)nnc1C1CC1,0.9,0.2,10,8,76*
N=C1C(c2nc(-c3ccc(F)cc3)cs2)=C(O)CN1Cc1ccc(Cl)cc1,0.5,0.5,14,53*,45
CCOC(=O)N1CCN(C(=O)c2ccccc2NC(=O)c2ccc(C(C)(C)C)cc2)CC1,.,.,11,.,.
CN1C(=O)CSc2ccc(NC(=O)N3CCC(N4CCCCC4)CC3)cc21,1.1,1.1,5,-8,-9
Cc1c(C#N)c(NC(=O)c2cccc(Cl)c2)n(Cc2ccccc2)c1C,1,1,12,3,-1
COc1cccc(-c2csc3nc[nH]c(=O)c23)c1,0.9,0.4,7,8,59*
COc1ccc(O)c(-c2cc(-c3cccc(Br)c3)n[nH]2)c1,0.4,0.9,7,61*,5
O=C(CCc1ccccc1)Nc1nnc(-c2ccccn2)o1,.,.,12,.,.
CC(=O)c1sc(NC(=O)c2cc3c(C)nn(-c4ccccc4)c3s2)nc1C,0.9,1,5,8,2
CCOC(=O)Cc1cc(=O)n2[nH]c(-c3ccccc3)cc2n1,.,.,23,.,.
SMILES,CYP2C9 act,CYP2C19 act,Measles CPE,CYP2C9 inhib,CYP2C19 inhib
O=C(c1ccc(Br)cc1)c1cc([N+](=O)[O-])ccc1N1CCCCC1,0.4,0.4,2,61*,65*
Nc1nc2n(n1)C(c1ccco1)CC(c1ccc(Cl)cc1Cl)N2 (stereo not drawn),.,.,5,.,.
Cc1cccc(NC(=O)CSc2nnc(-c3ccccc3)n2N)c1C,0.5,0.5,5,47,55*
CCOc1ccc(CCN2C(=O)C3C4C=CC(C4)C3C2=O)cc1OCC (stereo not drawn),0.9,0.5,13,9,53*
Oc1ccccc1/C=N/Nc1ccccc1,.,.,3,.,.
Cc1nnc(SCC(=O)N2CCc3ccccc3C2)n1-c1ccccc1,.,.,7,.,.
CCOC(=O)Cc1csc(NC(=O)c2cccs2)n1,0.2,0.1,5,77*,88*
COc1cc(S(=O)(=O)N2CCOCC2)ccc1NC(=O)c1cc2c(s1)CCC2,0.3,0.5,5,68*,46
Cc1ccnc(N/N=C/c2ccco2)n1,1,1,22,1,-1

# Bioassay records as filed in PubChem.
